A number with no mark means an inactive call. Active and inactive are the calls of the source. Cut-off read from the data, not from the text of the source: active = fold change mostly below about -2 (no sharp cut-off); inactive = mostly above about -1.8.
Test: TERT promoter activity modulators, primary screen, cell-based, luciferase reporter, human (AID 1259240)
Details: A2780 TERT promoter luciferase reporter, 16 h; at 20 µM, fold versus average of vehicle-only wells

SMILES | fold change | outcome
CCc1cccc(Nc2nc3ccccc3n3nnnc23)c1 | -12.7 (active) | –
c1ccc2c(c1)nc(N1CCN(C3CCCCC3)CC1)c1nncn12 | 1.24 | –
Cc1nc2c(-c3ccc(F)cc3)c(C)nn2c(C)c1CCC(=O)NC(C)C | -1.28 | –
COc1cc2cc(=O)[nH]c(C)c2cc1OC | 1.08 | –
Cc1cc(=O)[nH]c(SCC(=O)c2c[nH]c3ccccc23)n1 | – | inactive
Cc1cccc(-c2nc3s/c(=C4\C(=O)N(C)c5ccccc54)c(=O)n3n2)c1 | -1.34 | –
Cc1cccc(-c2c3c(=O)n(C)c(=O)n(C)c3c3c(C)nc4ccccc4n23)c1 | 1.21 | –
O=C(c1cccc(Cl)c1)N1CCN(c2ccc3nnc(-c4ccccc4)n3n2)CC1 | 1 | –
CC(C)C(NS(=O)(=O)c1cccc2nsnc12)C(=O)NC1CCCCC1C (stereo not drawn) | -1.42 | –
O=C1Nc2ccccc2/C1=C\c1cn(CC(=O)N2CCCC2)c2ccccc12 | 1.66 | –
O=c1[nH]cnc2c1c(-c1ccccc1)cn2-c1ccc(F)cc1 | – | inactive
CC1(C)CC(=O)c2sc(NC(=O)c3ccccc3)nc2C1 | -1.97 | –
O=S(=O)(c1cccc(-c2cn3ccccc3n2)c1)N1CCCCC1 | -1.03 | –
CN(C)CCN1C(=O)C(=O)/C(=C(\O)c2ccc(F)cc2)C12C(=O)N(C)c1ccccc12 (stereo not drawn) | -1.34 | –
CCN(CC)c1ccc2cc(C(=O)O)c(=O)oc2c1 | 1.12 | –
CCc1nc(N)c(C#N)c(-c2ccco2)c1C | -2.16 (active) | –
O=C(CSc1nnc2c(n1)[nH]c1ccccc12)c1ccc(Br)cc1 | 1.22 | –
c1ccc2nc3c(nc2c1)Nn1cnnc1S3 | -1.42 | –
Cn1c(=O)c(=O)n(C)c2cc(S(=O)(=O)N3CCC(C(N)=O)CC3)ccc21 | -1.21 | –
Cc1cc(C)n(-c2nc3ccccc3n3cnnc23)n1 | -1.18 | –
O=C(Cc1ccc(NC2=NC3CS(=O)(=O)CC3S2)cc1)Nc1ccc(F)cc1 (stereo not drawn) | -1.7 | –
COc1ccccc1-c1c(C)nn2c(N(C)CCC#N)cc(C)nc12 | -1.5 | –

SMILES | fold change | outcome
Cn1c2ccccc2c2cnn(CC(=O)NCCc3c[nH]c4ccccc34)c(=O)c21 | 1.23 | –
O=C(Cn1c(=O)oc2cc(S(=O)(=O)NC3CCCC3)ccc21)NC1CCCCCCC1 | 1.01 | –
Cc1ccc(C2CC(=O)Nc3cc4c(cc32)OCCO4)cc1Br (stereo not drawn) | -1.14 | –
Cc1ccc(-c2nnc3c4ccccc4c(C)nn23)cc1S(=O)(=O)NCC1CCCO1 (stereo not drawn) | 1.3 | –
Cc1nc(SCC(=O)c2ccccc2)c2c(=O)n(C)c(=O)n(C)c2n1 | 1.14 | –
CCOC(=O)C1=C(CS(=O)(=O)c2ccccc2)NC(=O)NC1c1ccccc1 (stereo not drawn) | 1.91 | –
CN1CCc2c(sc3c2C(=O)NC(c2ccc(OC(=O)c4ccccc4Cl)cc2)N3)C1 (stereo not drawn) | -1.85 | –
c1ccc(-c2nnc3ccc(NCCCN4CCc5ccccc5C4)nn23)cc1 | -1.21 | –
CC1CCCN(S(=O)(=O)c2cccc(-c3cn4cccnc4n3)c2)C1 (stereo not drawn) | -1.53 | –
COc1cc2c(c(OC)c1)C(c1ccc(Br)cc1)CC(=O)N2 (stereo not drawn) | 1.09 | –
Cc1cc(C)n(-c2nc3cc(Cl)ccc3nc2Cl)n1 | 1.03 | –
Cc1ccn2c(NC(=O)CC(C)C)c(-c3ccc(F)cc3)nc2c1 | -2.38 (active) | –
Cc1cccc(-c2nc3s/c(=C\c4ccc(F)cc4)c(=O)n3n2)c1 | -1.54 | –
CCOC(=O)C1=C(CS(=O)(=O)c2ccc(C)cc2)NC(=O)NC1c1ccccc1 (stereo not drawn) | 1.64 | –
C=CCn1c(NCCN(CC)CC)nc2c1c(=O)[nH]c(=O)n2C | 1.22 | –
Cc1cc(C)c2sc(-c3ccccc3)cc(=O)c2c1 | -37 (active) | –
c1ccc2c(c1)OCC(CNc1nnc(Cc3ccncc3)c3ccccc13)O2 (stereo not drawn) | -1.37 | –
Cc1cc(C)c(Cn2c3ccccc3c3cnn(CC(=O)NCC4CCCO4)c(=O)c32)c(C)c1 (stereo not drawn) | -1.24 | –
COc1ccc(Nc2nc(N)nc(CSc3nccn3C)n2)cc1 | 1.57 | –
CC1CCN(S(=O)(=O)c2ccc3c(c2)N(CC(=O)N2CCOCC2)C(=O)CO3)CC1 | 1.44 | –
COc1ccc(Nc2c(-c3c[nH]c4ccccc34)nc3cnccn23)cc1 | -1.09 | –

Reference: PubChem BioAssay AID1259240 (Keith Lab, Institute of Cancer Science, University of …, 2017)
